Source: PubChem BioAssay
The source made the active and inactive calls.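 How the source made its calls, unless noted: active means viability loss from added drug above about 55%, and viability with drug at most 40%, in both replicates (limit read from the data, passing the limit was not always enough); inconclusive means both conditions met in only one replicate; inactive means neither replicate meets both conditions.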

Experiment: growth inhibitors of H69AR lung tumor, primary screen, human, duplicate replicates (AID 580;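 active means viability at or under a set limit in both replicates, limit being median viability minus 3 SD, cut at about 48% in these data, passing the limit was not always enough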;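 further: 100% = mean luminescence of untreated wells and 0% = no signal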)
Conditions: H69AR lung tumor cells viability, ATP luminescence, 72 h; at 10 µM; stronger effect = lower value

Q: For COc1cc2[nH]c(=O)n(CCC(=O)N3CCc4ccccc4C3)c(=O)c2cc1OC, which viability is on record?
A: 92.4% (inactive)

Q: For CCOC(=O)c1c(NC(=O)CSc2nnc(-c3cccnc3)o2)sc(C)c1C, which viability is on record?
A: 99.1% (inactive)

Q: For CC1CCN(C(=O)CSc2nnc(-c3ccc(S(=O)(=O)N4CCOCC4)cc3)n2C)CC1, which viability is on record?
A: 88.3% (inactive)

Experiment: reversal of MRP1-mediated doxorubicin resistance, pilot screen, H69AR cells, doxorubicin co-treatment (AID 601)
Conditions: H69AR cells + 2 uM doxorubicin, CellTiter-Glo, 72 h; at 10 µM; stronger effect = higher value

Q: Which differential viability (reversal) does the source give for O=C(CS(=O)(=O)c1cn(Cc2ccc(Cl)cc2)c2ccccc12)N1CCCC1 here?
A: -3.04% (inactive)

Q: Which differential viability (reversal) does the source give for O=c1c2cc(N3CCOCC3)ccc2[nH]c(=S)n1CCCN1CCCC1 here?
A: 14.6% (inactive)

Q: For CCOC(=O)c1[nH]c(C)c(C(=O)Nc2ccc(C)c(Cl)c2)c1C, which differential viability (reversal) is on record?
A: -29% (inactive)

Q: Which differential viability (reversal) does the source give for CSc1nnc(-c2nnc(SC)n2-c2ccccc2)n1-c1ccccc1 here?
A: 9.77% (inactive)

Q: For COc1ccc(C(=O)NCc2ccccc2OC)cc1, which differential viability (reversal) is on record?
A: 9.52% (inactive)

Q: Which differential viability (reversal) does the source give for CCOC(=O)c1[nH]c(C)c(C(=O)N2CCN(C(=O)c3ccco3)CC2)c1C here?
A: 2.2% (inactive)

Q: Which differential viability (reversal) does the source give for O=C(O)c1oc2ccccc2c1-n1cccc1 here?
A: -0.995% (inactive)

Q: Which differential viability (reversal) does the source give for Cc1nn(-c2ccc(F)cc2)c(C)c1NS(=O)(=O)c1ccc(Cl)cc1 here?
A: -5.18% (inactive)

Q: For O=C(CSc1nnc(-c2ccccc2)c(-c2ccccc2)n1)N1CCOCC1, which differential viability (reversal) is on record?
A: 12.8% (inactive)

Q: Which differential viability (reversal) does the source give for O=C(NCCCNC(=O)c1ccccn1)c1ccccn1 here?
A: -0.68% (inactive)

Q: For Cn1c(=O)c2[nH]c(NCC3CCCO3)nc2n(-c2ccccc2)c1=O (stereo not drawn), which differential viability (reversal) is on record?
A: 10.4% (inactive)

Q: For CCOC(=O)c1c(C)[nH]c(C=Nc2ccccc2)c1O, which differential viability (reversal) is on record?
A: 10.2% (inactive)

Q: For COc1ccc(-n2c(SCc3ccc(C#N)cc3)nnc2-c2ccccn2)cc1, which differential viability (reversal) is on record?
A: 11.2% (inactive)

Q: With O=C(O)c1ccc2c(c1)N(Cc1ccccc1F)C(=O)c1ccccc1S2=O (stereo not drawn) as the compound, how does the differential viability (reversal) read?
A: 5.27% (inactive)

Q: With Cc1onc(-c2ccccc2Cl)c1C(=O)Nc1cccc(-c2cn3cccnc3n2)c1 as the compound, how does the differential viability (reversal) read?
A: 1.15% (inactive)

Q: Which differential viability (reversal) does the source give for COc1cc(OC)cc(C(=O)NCCN2CCOCC2)c1 here?
A: 1.49% (inactive)

Q: With Cn1c(=O)[nH]c(=O)c2c1nc(N1CCNCC1)n2CCOc1ccccc1 as the compound, how does the differential viability (reversal) read?
A: -8.6% (inactive)

Q: With COc1ccc(CC(NC(C)=O)C(=O)NC2CCN(c3nc(C)cc(C)c3C#N)CC2)c(OC)c1 (stereo not drawn) as the compound, how does the differential viability (reversal) read?
A: -0.69% (inactive)

Q: Which differential viability (reversal) does the source give for C[C@H](NC(=O)NCc1cccs1)C(=O)O here?
A: 0.105% (inactive)

Q: Which differential viability (reversal) does the source give for O=C(CCS(=O)(=O)c1cc(Br)cc2c1N(C(=O)C1CC1)CC2)NCC1CCCO1 (stereo not drawn) here?
A: -3.57% (inactive)

Q: Which differential viability (reversal) does the source give for CCC1CCCCN1C(=O)Cn1c(C(=O)OC)cc2sc(Cl)cc21 (stereo not drawn) here?
A: -17% (inactive)

Q: With CC(=O)c1cnc2cc(-c3ccccc3)nn2c1C as the compound, how does the differential viability (reversal) read?
A: 19.5% (inactive)

Q: With CCOC(=O)C1CCN(S(=O)(=O)c2cc(Cl)c(C)cc2OC)CC1 as the compound, how does the differential viability (reversal) read?
A: -9.44% (inactive)

Q: Which differential viability (reversal) does the source give for CCCN1CCN(C(=O)Cn2c(=O)oc3cc(S(=O)(=O)NCc4ccccc4)ccc32)CC1 here?
A: 7.88% (inactive)

Q: Which differential viability (reversal) does the source give for COc1ccc(S(=O)(=O)N2CCC(C(=O)c3ccc4c(c3)OCCO4)CC2)cc1 here?
A: 7.49% (inactive)

Q: For CCCC(=O)Nc1nnc(CC(=O)OCC)s1, which differential viability (reversal) is on record?
A: -0.96% (inactive)

Q: With c1ccc(OCCCn2nnc(-c3cccnc3)n2)cc1 as the compound, how does the differential viability (reversal) read?
A: 10.3% (inactive)

Q: Which differential viability (reversal) does the source give for CC(=O)N1C(=O)N(C)C2C1N(C(C)=O)C(=O)N2C (stereo not drawn) here?
A: -1.64% (inactive)

Q: Which differential viability (reversal) does the source give for COc1cccc(NC(=O)N2CCCC2C(=O)NC(C)C)c1 (stereo not drawn) here?
A: 11.2% (inactive)

Q: With c1ccc2ncc(-n3cnnn3)cc2c1 as the compound, how does the differential viability (reversal) read?
A: 6.05% (inactive)

Q: Which differential viability (reversal) does the source give for CC(=O)Nc1ccc(OC(=O)c2cccnc2)cc1 here?
A: 15.1% (inactive)

Q: With O=C(CN1C(=O)c2cccc3cccc1c23)N1CCN(c2ccccc2)CC1 as the compound, how does the differential viability (reversal) read?
A: 23.3% (inactive)

Q: With CSc1ccccc1NC(=O)c1c(Br)cnn1C as the compound, how does the differential viability (reversal) read?
A: 6.58% (inactive)

Q: Which differential viability (reversal) does the source give for O=C(c1ccccc1Oc1nnnn1-c1ccccc1)N1CCOCC1 here?
A: 7.74% (inactive)

Q: For O=C(CSc1nnc(COc2ccc(Cl)cc2)o1)N1CCN(c2ccccc2)CC1, which differential viability (reversal) is on record?
A: -2.18% (inactive)

Q: For CCOC(=O)c1ccccc1NC(=O)Cn1cnc2c(cnn2-c2ccc(OC)cc2)c1=O, which differential viability (reversal) is on record?
A: 1.5% (inactive)

Q: With COC(=O)c1c(C)oc2ccc(NS(=O)(=O)c3cccs3)cc12 as the compound, how does the differential viability (reversal) read?
A: -21.9% (inactive)

Q: Which differential viability (reversal) does the source give for COc1cc2[nH]c(=O)n(CCC(=O)N3CCc4ccccc4C3)c(=O)c2cc1OC here?
A: -2.6% (inactive)

Q: For CCOC(=O)c1c(NC(=O)CSc2nnc(-c3cccnc3)o2)sc(C)c1C, which differential viability (reversal) is on record?
A: 14% (inactive)

Q: With CC1CCN(C(=O)CSc2nnc(-c3ccc(S(=O)(=O)N4CCOCC4)cc3)n2C)CC1 as the compound, how does the differential viability (reversal) read?
A: -4.8% (inactive)
